Assay results taken from PubChem BioAssay (NCATS).
Inconclusive results are not listed. A call without a number means that no potency is given here. The source made the active and inactive calls. The call rests on the fitted dose curve; in most records, active means well fitted inhibition curve with a large enough effect; inconclusive means small, poorly fitted or top-dose-only effect; inactive means flat fitted curve, though single readings scatter.

Experiments:
Experiment in all cases: qHTS profiling for inhibitors of Plasmodium falciparum proliferation (AID 504749); further: nearly all actives have a fitted effect of over 60% in size
Details in all cases: P. falciparum in erythrocytes, SYBR Green DNA, 72 h; series mostly up to 28.7 µM
P93_24 = tested on: P93_24
Summary of the method: (§1)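 SYBR Green fluorescence of parasite DNA, read after lysis and overnight dark incubation, measured growth over 72 h in erythrocyte culture at 0.3% parasitemia and 2.5% hematocrit. Data normalised to DMSO and 0.29 uM artemisinin, with plate-drift correction.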

P94_40 = tested on: P94_40
Summary of the method: as §1

PAD = tested on: PAD
Summary of the method: as §1

PC15 = tested on: PC15
Summary of the method: as §1

PC26 = tested on: PC26
Summary of the method: as §1

PC49 = tested on: PC49
Summary of the method: as §1

SC27B = tested on: SC27B
Summary of the method: as §1

TAB109 = tested on: TAB109
Summary of the method: as §1

TAB113 = tested on: TAB113
Summary of the method: as §1

TAB165 = tested on: TAB165
Summary of the method: as §1
Potency means the concentration at half of the fitted maximal effect.

| Structure (SMILES) | Potency (P93_24) | Potency (P94_40) | Potency (PAD) | Potency (PC15) | Potency (PC26) | Potency (PC49) | Potency (SC27B) | Potency (TAB109) | Potency (TAB113) | Potency (TAB165) |
| --- | --- | --- | --- | --- | --- | --- | --- | --- | --- | --- |
| CCCNCC(O)COc1ccccc1C(=O)CCc1ccccc1 (stereo not drawn) | 0.501 µM (active) | 0.316 µM (active) | 0.398 µM (active) | 0.708 µM (active) | 1.69 µM (active) | 0.316 µM (active) | 0.891 µM (active) | 0.794 µM (active) | 0.794 µM (active) | 0.447 µM (active) |
| COc1ccccc1N1CCN(CC(O)COc2cccc3ccccc23)CC1 (stereo not drawn) | inactive | inactive | inactive | inactive | inactive | inactive | inactive | inactive |  |  |
| COc1cc2c(c(OC)c1OC)-c1ccc(OC)c(=O)cc1[C@@H](NC(C)=O)CC2 | inactive | inactive | inactive | inactive | inactive | inactive | inactive | inactive | inactive | inactive |
| Cc1cnc(C(=O)NCCc2ccc(S(=O)(=O)NC(=O)NC3CCCCC3)cc2)cn1 | inactive | inactive | inactive | inactive | inactive | inactive | inactive | inactive | inactive | inactive |
| NC(=O)OCC(COC(N)=O)c1ccccc1 | inactive | inactive | inactive | inactive | inactive | inactive | inactive | inactive | inactive | inactive |
| COC(=O)Nc1nc2ccc(C(=O)c3cccs3)cc2[nH]1 | inactive | inactive | inactive | inactive | inactive | inactive | inactive | inactive | inactive | inactive |
| Cn1c(=O)c2c(ncn2C)n(C)c1=O | inactive | inactive | inactive | inactive | inactive | inactive | inactive | inactive | inactive | inactive |
| Cc1ccc(-c2cc(C(F)(F)F)nn2-c2ccc(S(N)(=O)=O)cc2)cc1 |  |  |  |  | 9.53 µM (active) | inactive |  |  |  |  |
| CN(C)CCOC(c1ccccc1)c1ccccc1 |  |  | inactive |  |  | inactive | inactive |  | inactive |  |
| CC1(CN2CCC(n3c(=O)[nH]c4ccccc43)CC2)OCc2ccccc2-n2cccc21 (stereo not drawn) | 11.2 µM (active) | 10 µM (active) | 8.91 µM (active) | 7.94 µM (active) | 12 µM (active) | inactive | 10 µM (active) |  |  | 8.91 µM (active) |
| O=C(c1ccc(F)cc1)C1CCN(CCn2c(=O)[nH]c3ccccc3c2=O)CC1 | inactive |  | inactive | inactive | inactive | inactive | inactive | inactive | inactive | inactive |
| Cc1cc(C(C)(C)C)cc(C)c1CC1=NCCN1 |  | inactive | inactive | inactive | inactive | inactive | inactive | inactive | inactive | inactive |
| CC#C[C@]1(O)CC[C@H]2[C@@H]3CCC4=CC(=O)CCC4=C3[C@@H](c3ccc(N(C)C)cc3)C[C@@]21C | 11.2 µM (active) |  | 10 µM (active) | 12.6 µM (active) | 13.5 µM (active) |  | 7.94 µM (active) | 11.2 µM (active) | 8.91 µM (active) | 6.31 µM (active) |
| O=c1c(-c2ccc(O)cc2)coc2cc(O)cc(O)c12 | inactive | inactive | inactive | inactive |  | inactive | inactive | inactive | inactive | inactive |
| CN(Cc1cnc2nc(N)nc(N)c2n1)c1ccc(C(=O)N[C@@H](CCC(=O)O)C(=O)O)cc1 |  | 0.178 µM (active) |  | 0.224 µM (active) | inactive | 0.178 µM (active) | 0.178 µM (active) | inactive |  | inactive |
| Cn1ccc2cc3c(cc21)CCN3C(=O)Nc1cccnc1 |  |  |  |  | 13.5 µM (active) |  |  |  |  |  |
| CNCCCC12CCC(c3ccccc31)c1ccccc12 |  |  | inactive |  |  | inactive | inactive | inactive | inactive |  |
| CCOC(=O)Nc1ccc(NCc2ccc(F)cc2)nc1N |  |  | 10 µM (active) |  | 19 µM (active) |  | 10 µM (active) | 10 µM (active) | 11.2 µM (active) | 10 µM (active) |
| Cc1ccc(C(=O)Nc2ccc(S(=O)(=O)O)c3cc(S(=O)(=O)O)cc(S(=O)(=O)O)c23)cc1NC(=O)c1cccc(NC(=O)Nc2cccc(C(=O)Nc3cc(C(=O)Nc4ccc(S(=O)(=O)O)c5cc(S(=O)(=O)O)cc(S(=O)(=O)O)c45)ccc3C)c2)c1 | inactive | inactive | inactive | inactive | inactive | inactive | inactive |  | inactive | inactive |
| COc1ccc(CCN(C)CCCC(C#N)(c2ccc(OC)c(OC)c2)C(C)C)cc1OC (stereo not drawn) |  |  | inactive | inactive |  | inactive | inactive |  | inactive | inactive |
| Cn1c(=O)c2[nH]cnc2n(C)c1=O | inactive | inactive |  | inactive | inactive | inactive | inactive | inactive | inactive | inactive |
| Clc1ccc(C(c2ccccc2Cl)C(Cl)Cl)cc1 (stereo not drawn) | inactive | inactive | inactive | inactive |  | inactive | inactive | inactive | inactive | inactive |
| NC12CC3CC(CC(C3)C1)C2 | inactive | inactive | inactive |  | inactive | inactive | inactive | inactive | inactive | inactive |

| Structure (SMILES) | Potency (P93_24) | Potency (P94_40) | Potency (PAD) | Potency (PC15) | Potency (PC26) | Potency (PC49) | Potency (SC27B) | Potency (TAB109) | Potency (TAB113) | Potency (TAB165) |
| --- | --- | --- | --- | --- | --- | --- | --- | --- | --- | --- |
| O=C(c1ccc(OCCN2CCCCC2)cc1)c1c(-c2ccc(O)cc2)sc2cc(O)ccc12 | 8.91 µM (active) | 7.94 µM (active) |  |  |  |  | 8.91 µM (active) | 7.94 µM (active) | 5.01 µM (active) | 2.82 µM (active) |
| CC12CC3CC(C)(C1)CC(N)(C3)C2 | 10 µM (active) | inactive | inactive | inactive | inactive |  | inactive | inactive | inactive | inactive |
| CCCCc1oc2ccccc2c1C(=O)c1cc(I)c(OCCN(CC)CC)c(I)c1 | 3.55 µM (active) | 3.55 µM (active) | 6.31 µM (active) | 11.2 µM (active) | 9.53 µM (active) |  | 10 µM (active) | 7.08 µM (active) | 12.6 µM (active) | 3.16 µM (active) |
| CC[C@@]1(O)C(=O)OCc2c1cc1n(c2=O)Cc2cc3c(CN(C)C)c(O)ccc3nc2-1 | 4.47 µM (active) | 2.82 µM (active) |  | inactive |  | inactive |  | 6.31 µM (active) | 4.47 µM (active) | 3.55 µM (active) |
| COc1ccccc1OCCNCC(O)COc1cccc2[nH]c3ccccc3c12 (stereo not drawn) |  | 10 µM (active) |  |  |  |  | 12.6 µM (active) | 10 µM (active) | 10 µM (active) |  |
| OCCN1CCN(CCCN2c3ccccc3Sc3ccc(C(F)(F)F)cc32)CC1 | 6.31 µM (active) | 11.2 µM (active) | 7.94 µM (active) | 11.2 µM (active) | 6.75 µM (active) |  | 8.91 µM (active) | 7.08 µM (active) | 8.91 µM (active) | 12.6 µM (active) |
| NCCc1cnc[nH]1 | inactive | inactive |  | inactive | inactive |  | inactive | inactive | inactive | inactive |
| CC(C)NCC(O)c1ccc(O)c(O)c1 (stereo not drawn) | inactive | inactive | inactive | inactive |  | inactive | inactive | inactive | inactive | inactive |
| Nc1c2c(nc3ccccc13)CCCC2 |  |  |  | 12.6 µM (active) |  | inactive | inactive | 8.91 µM (active) | inactive |  |
| Clc1ccc2c(c1)C(N1CCNCC1)=Nc1ccccc1O2 |  |  |  |  | inactive | inactive |  |  |  |  |
| O=C(Nc1ccc([N+](=O)[O-])cc1Cl)c1cc(Cl)ccc1O |  |  | 0.631 µM (active) |  | inactive | inactive | 0.631 µM (active) |  | 0.708 µM (active) | 0.355 µM (active) |
| CN1CCC(=C2c3ccccc3CC(=O)c3sccc32)CC1 |  |  |  | inactive |  | inactive |  |  |  |  |
| CC(C)NCC(O)COc1ccc(CCOCC2CC2)cc1 (stereo not drawn) |  |  |  |  |  | inactive | inactive |  |  |  |
| COc1nc(C)nc(Cl)c1NC1=NCCN1 |  | inactive | inactive | inactive | inactive | inactive | inactive | inactive | inactive | inactive |
| CN(C)CCCN1c2ccccc2CCc2ccc(Cl)cc21 |  |  |  |  |  |  | inactive |  |  |  |
| CC(C)(Oc1ccc(C2CC2(Cl)Cl)cc1)C(=O)O (stereo not drawn) | inactive | inactive | inactive |  | inactive | inactive | inactive | inactive | inactive | inactive |
| CN(C)C(=N)N=C(N)N | inactive | inactive | inactive | inactive |  | inactive | inactive | inactive | inactive | inactive |
| O=c1c(O)c(-c2ccc(O)c(O)c2)oc2cc(O)cc(O)c12 |  |  | 1.78 µM (active) |  |  | inactive |  |  |  | 7.08 µM (active) |
| CN(CCOc1ccc(NS(C)(=O)=O)cc1)CCc1ccc(NS(C)(=O)=O)cc1 |  | inactive | inactive | inactive | inactive | inactive | inactive | inactive | inactive | inactive |
| CC(CCc1ccc(O)cc1)NCCc1ccc(O)c(O)c1 (stereo not drawn) | inactive | inactive | inactive |  | inactive | inactive | inactive | inactive | inactive | inactive |
| CC(COc1ccccc1)N(CCCl)Cc1ccccc1 (stereo not drawn) |  |  | inactive | inactive |  | inactive |  |  |  |  |
| O=c1[nH]cc(F)c(=O)[nH]1 |  |  |  |  |  | inactive |  |  |  |  |
| O=C1c2c(O)ccc(O)c2C(=O)c2c(NCCNCCO)ccc(NCCNCCO)c21 | 1.78 µM (active) | 1.58 µM (active) | 2 µM (active) |  | 6.42 µM (active) | inactive | 3.16 µM (active) | 2.24 µM (active) | 3.55 µM (active) | 2 µM (active) |
